Results on 10 molecules are retold here after the supplement of paper PMC4022240.

Test in all cases: peptide microarray binding signal (635 nm), min-max normalized on array (fraction of array maximum); higher = stronger binding
Assay [1] has as its target T1, HaloTag-ATRX ADD domain (163-292).
T1 chain: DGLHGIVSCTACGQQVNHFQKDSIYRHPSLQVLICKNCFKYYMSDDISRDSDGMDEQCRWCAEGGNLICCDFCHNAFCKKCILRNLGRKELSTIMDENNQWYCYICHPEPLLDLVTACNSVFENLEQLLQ
Summed up:
(§1)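 Within each library, mean intensities of triplicate spots were min-max scaled to give the binding signal. The spots were histone 13-mer peptide–cellulose conjugates on nitrocellulose with a Cy3 tracer, blocked overnight at 4°C. They were then probed for 1 h at 4°C using biotin-labelled HaloTag reader fusions (10 nM to 1 μM) with streptavidin-Alexa Fluor 647 or rabbit histone antibodies (1:10,000 to 1:2,000) with anti-rabbit Alexa 647, and scanned at 635 nm for signal and 532 nm for misprints on an Axon GenePix 4000B.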

Assay [2] concerns the target HaloTag-ING2 PHD (mouse Ing2 200-280). Summed up: as §1
Assay [3] addresses anti-H3K4me3 antibody ab8580. The procedure, abridged: as §1
Assay [4] concerns the target anti-H3K9me3 antibody ab8898. Summed up:
as §1

The mark [5] stands for this setting: peptide region: H4 38-50, peptide modifications: H4K44me3 H4R45cit, binder concentration: 1:2,000 dilution.
[6] abbreviates: peptide region: H4 38-50, peptide modifications: H4K44me3 H4R45cit, binder concentration: 1:10,000 dilution.
The mark [7] stands for this setting: peptide region: H4 38-50, peptide modifications: H4R45cit, binder concentration: 1:2,000 dilution.
[8] abbreviates: peptide region: H4 38-50, peptide modifications: H4R45cit, binder concentration: 1:10,000 dilution.
The mark [9] stands for this setting: peptide region: H4 38-50, peptide modifications: H4K44me2 H4R45me1, binder concentration: 1:2,000 dilution.
Setting [10] is: peptide region: H4 38-50, peptide modifications: H4K44me3, binder concentration: 1:2,000 dilution.
[11] abbreviates: peptide region: H4 38-50, peptide modifications: H4K44me3, binder concentration: 1:10,000 dilution.
Where [12] appears, read: peptide region: H4 53-65, peptide modifications: H4K59ac, binder concentration: 1:2,000 dilution.
The mark [13] stands for this setting: peptide region: H4 53-65, peptide modifications: H4K59ac, binder concentration: 1:10,000 dilution.
Setting [14] is: peptide region: H4 38-50, peptide modifications: H4K44me1 H4R45me2a, binder concentration: 1:2,000 dilution.
The mark [15] stands for this setting: peptide region: H4 38-50, peptide modifications: H4K44me1 H4R45me2a, binder concentration: 1:10,000 dilution.
The mark [16] stands for this setting: peptide region: H4 38-50, peptide modifications: H4K44me2 H4R45cit, binder concentration: 1:2,000 dilution.
The mark [17] stands for this setting: peptide region: H4 38-50, peptide modifications: H4K44me2 H4R45cit, binder concentration: 1:10,000 dilution.
Where [18] appears, read: peptide region: H4 38-50, peptide modifications: H4K44me3 H4R45me1, binder concentration: 1:2,000 dilution.
Setting [19] is: peptide region: H4 38-50, peptide modifications: H4K44me3 H4R45me1, binder concentration: 1:10,000 dilution.
Setting [20] is: peptide region: H4 53-65, peptide modifications: H4K59me1, binder concentration: 1:2,000 dilution.
Where [21] appears, read: peptide region: H4 53-65, peptide modifications: H4K59me1, binder concentration: 1:10,000 dilution.
The mark [22] stands for this setting: peptide region: H4 38-50, peptide modifications: H4K44me1 H4R45me2s, binder concentration: 1:2,000 dilution.
The mark [23] stands for this setting: peptide region: H4 38-50, peptide modifications: H4K44me1 H4R45me2s, binder concentration: 1:10,000 dilution.

± gives the standard deviation.

Turning to ARRGGVKRISGLI [H4 38-50 A R R G G V Kme3 Rcit I S G L I], the “peptide microarray binding signal” value in assay [1] (peptide region: H4 38-50, peptide modifications: H4K44me3 H4R45cit, binder concentration: 50 nM) was 0.0125 ± 0.00042; in assay [1] (peptide region: H4 38-50, peptide modifications: H4K44me3 H4R45cit, binder concentration: 500 nM), 0.0116 ± 0.0018; in assay [2] (peptide region: H4 38-50, peptide modifications: H4K44me3 H4R45cit, binder concentration: 10 nM), 0.00836 ± 0.00091; in assay [2] (peptide region: H4 38-50, peptide modifications: H4K44me3 H4R45cit, binder concentration: 100 nM), 0.00588 ± 0.0012; in assay [3] (setting [5]) it was 0.00387 ± 0.00082; in assay [3] (setting [6]) it was 0.00502 ± 0.00084. For the same molecule, the “peptide microarray binding signal” value in assay [4] (setting [5]) was found to be 0.00444 ± 0.00077; in assay [4] (setting [6]), 0.00467 ± 0.00024.

Take ARRGGVKRISGLI [H4 38-50 A R R G G V K Rcit I S G L I]: the “peptide microarray binding signal” value came to 0.00395 ± 6.8e-05 in assay [1] (peptide region: H4 38-50, peptide modifications: H4R45cit, binder concentration: 50 nM); 0.00619 ± 7.4e-05 in assay [1] (peptide region: H4 38-50, peptide modifications: H4R45cit, binder concentration: 500 nM); 0.00561 ± 4.7e-05 in assay [2] (peptide region: H4 38-50, peptide modifications: H4R45cit, binder concentration: 10 nM); 0.0163 ± 0.003 in assay [2] (peptide region: H4 38-50, peptide modifications: H4R45cit, binder concentration: 100 nM); 0.012 ± 0.0055 in assay [3] (setting [7]); 0.00976 ± 0.00034 in assay [3] (setting [8]). In addition, the entries for the “peptide microarray binding signal” value in assay [4] (setting [7]) and in assay [4] (setting [8]) were 0.00521 ± 0.00036 and 0.00271 ± 7.1e-05, respectively.

As for ARRGGVKRISGLI [H4 38-50 A R R G G V Kme2 Rme I S G L I], the “peptide microarray binding signal” value was determined as 0.00233 ± 8.5e-05 in assay [1] (peptide region: H4 38-50, peptide modifications: H4K44me2 H4R45me1, binder concentration: 500 nM); 0.00361 ± 0.00019 in assay [2] (peptide region: H4 38-50, peptide modifications: H4K44me2 H4R45me1, binder concentration: 100 nM); 0.000491 ± 1.3e-05 in assay [3] (setting [9]); 0.000347 ± 9.2e-06 in assay [4] (setting [9]).

For the molecule ARRGGVKRISGLI [H4 38-50 A R R G G V Kme3 R I S G L I], the “peptide microarray binding signal” value in assay [1] (peptide region: H4 38-50, peptide modifications: H4K44me3, binder concentration: 50 nM) amounted to 0.00367 ± 6.4e-05; in assay [1] (peptide region: H4 38-50, peptide modifications: H4K44me3, binder concentration: 500 nM), 0.00671 ± 0.00031; in assay [2] (peptide region: H4 38-50, peptide modifications: H4K44me3, binder concentration: 10 nM) it was 0.00859 ± 9.7e-05; in assay [2] (peptide region: H4 38-50, peptide modifications: H4K44me3, binder concentration: 100 nM), 0.0129 ± 0.00014; in assay [3] (setting [10]), 0.00104 ± 4.6e-05; in assay [3] (setting [11]) it was 0.0016 ± 2.7e-05. Also, the “peptide microarray binding signal” value in assay [4] (setting [10]) amounted to 0.0011 ± 0.0001; in assay [4] (setting [11]), 0.00161 ± 5.6e-05.

As for ETRGVLKVFLENV [H4 53-65 E T R G V L Kac V F L E N V], the “peptide microarray binding signal” value in assay [1] (peptide region: H4 53-65, peptide modifications: H4K59ac, binder concentration: 50 nM) was 0.00241 ± 3.2e-05; in assay [1] (peptide region: H4 53-65, peptide modifications: H4K59ac, binder concentration: 500 nM), 0.00333 ± 0.00022; in assay [2] (peptide region: H4 53-65, peptide modifications: H4K59ac, binder concentration: 10 nM), 0.00997 ± 0.0024; in assay [2] (peptide region: H4 53-65, peptide modifications: H4K59ac, binder concentration: 100 nM) it was 0.00425 ± 0.00013; in assay [3] (setting [12]), 0.00104 ± 4.9e-05; in assay [3] (setting [13]), 0.00143 ± 4.8e-05. For the same molecule, the “peptide microarray binding signal” value in assay [4] (setting [12]) amounted to 0.000529 ± 1.3e-05; in assay [4] (setting [13]) it was 0.00104 ± 2.1e-05.

Consider ARRGGVKRISGLI [H4 38-50 A R R G G V Kme Rme2a I S G L I], for which the “peptide microarray binding signal” value in assay [1] (peptide region: H4 38-50, peptide modifications: H4K44me1 H4R45me2a, binder concentration: 50 nM) came out at 0.0254 ± 0.0015; in assay [1] (peptide region: H4 38-50, peptide modifications: H4K44me1 H4R45me2a, binder concentration: 500 nM), 0.016 ± 0.00078; in assay [2] (peptide region: H4 38-50, peptide modifications: H4K44me1 H4R45me2a, binder concentration: 10 nM), 0.0305 ± 0.00031; in assay [2] (peptide region: H4 38-50, peptide modifications: H4K44me1 H4R45me2a, binder concentration: 100 nM), 0.0275 ± 0.00071; in assay [3] (setting [14]), 0.00417 ± 0.00012; in assay [3] (setting [15]), 0.00987 ± 0.00037. In addition, the “peptide microarray binding signal” value was determined as 0.00331 ± 7.1e-05 in assay [4] (setting [14]) and 0.00974 ± 0.0007 in assay [4] (setting [15]).

For ARRGGVKRISGLI [H4 38-50 A R R G G V Kme2 Rcit I S G L I], the “peptide microarray binding signal” value in assay [1] (peptide region: H4 38-50, peptide modifications: H4K44me2 H4R45cit, binder concentration: 50 nM) was determined as 0.00389 ± 6.7e-05; in assay [1] (peptide region: H4 38-50, peptide modifications: H4K44me2 H4R45cit, binder concentration: 500 nM) it was 0.00743; in assay [2] (peptide region: H4 38-50, peptide modifications: H4K44me2 H4R45cit, binder concentration: 10 nM), 0.007102 ± 3.2e-05; in assay [2] (peptide region: H4 38-50, peptide modifications: H4K44me2 H4R45cit, binder concentration: 100 nM), 0.0109 ± 0.00033; in assay [3] (setting [16]) it was 0.00136 ± 0.00012; in assay [3] (setting [17]) it was 0.00177 ± 2.9e-05. Also, the “peptide microarray binding signal” value came to 0.00104 ± 2.9e-05 in assay [4] (setting [16]) and 0.0011 ± 2.9e-05 in assay [4] (setting [17]).

With ARRGGVKRISGLI [H4 38-50 A R R G G V Kme3 Rme I S G L I], the “peptide microarray binding signal” value in assay [1] (peptide region: H4 38-50, peptide modifications: H4K44me3 H4R45me1, binder concentration: 50 nM) came out at 0.002821 ± 2.4e-05; in assay [1] (peptide region: H4 38-50, peptide modifications: H4K44me3 H4R45me1, binder concentration: 500 nM), 0.00524 ± 8.9e-05; in assay [2] (peptide region: H4 38-50, peptide modifications: H4K44me3 H4R45me1, binder concentration: 10 nM), 0.0104 ± 0.0012; in assay [2] (peptide region: H4 38-50, peptide modifications: H4K44me3 H4R45me1, binder concentration: 100 nM) it was 0.0257 ± 0.006; in assay [3] (setting [18]) it was 0.00143 ± 5.5e-05; in assay [3] (setting [19]), 0.001655 ± 1.6e-05. The “peptide microarray binding signal” value in assay [4] (setting [18]) came out at 0.000951; in assay [4] (setting [19]), 0.000865 ± 9e-06.

ETRGVLKVFLENV [H4 53-65 E T R G V L Kme V F L E N V]: the “peptide microarray binding signal” value in assay [1] (peptide region: H4 53-65, peptide modifications: H4K59me1, binder concentration: 50 nM) was 0.00605 ± 0.00068; in assay [1] (peptide region: H4 53-65, peptide modifications: H4K59me1, binder concentration: 500 nM) it was 0.00795 ± 0.00042; in assay [2] (peptide region: H4 53-65, peptide modifications: H4K59me1, binder concentration: 10 nM) it was 0.00847 ± 0.001; in assay [2] (peptide region: H4 53-65, peptide modifications: H4K59me1, binder concentration: 100 nM), 0.0164 ± 0.0049; in assay [3] (setting [20]) it was 0.00213 ± 0.00025; in assay [3] (setting [21]), 0.00314 ± 0.00021. Besides, the entries for the “peptide microarray binding signal” value in assay [4] (setting [20]) and in assay [4] (setting [21]) were 0.00166 ± 0.00016 and 0.00231 ± 8.4e-05, respectively.

For the molecule ARRGGVKRISGLI [H4 38-50 A R R G G V Kme Rme2s I S G L I], the “peptide microarray binding signal” value in assay [1] (peptide region: H4 38-50, peptide modifications: H4K44me1 H4R45me2s, binder concentration: 50 nM) amounted to 0.006019 ± 2.1e-05; in assay [1] (peptide region: H4 38-50, peptide modifications: H4K44me1 H4R45me2s, binder concentration: 500 nM) it was 0.00619 ± 0.00016; in assay [2] (peptide region: H4 38-50, peptide modifications: H4K44me1 H4R45me2s, binder concentration: 10 nM), 0.0119 ± 0.00057; in assay [2] (peptide region: H4 38-50, peptide modifications: H4K44me1 H4R45me2s, binder concentration: 100 nM) it was 0.0102 ± 0.0013; in assay [3] (setting [22]) it was 0.00185 ± 0.00022; in assay [3] (setting [23]), 0.00451 ± 0.00035. Moreover, the “peptide microarray binding signal” value came to 0.00219 ± 0.00017 in assay [4] (setting [22]) and 0.0034 ± 0.00013 in assay [4] (setting [23]).
